This experiment is described as follows: NCI Yeast Anticancer Drug Screen. Data for the wt2 strain (AID 169).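 Note: 0% = growth of vehicle-treated yeast cultures.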 Particulars: S. cerevisiae wt2 strain growth inhibition, active compounds read high. As for the experimental part:
Growth inhibition of yeast strains with defined genetic alterations is measured as a screen for potential anti-cancer activity. Selected strains with alterations in DNA damage repair or cell cycle control were exposed to compounds and growth inhibition was measured relative to vehicle treated controls. The strain used in this assay is wt2

From PubChem BioAssay (NCI) come the findings set out here.

This is part of a sample that, as a whole, favours compounds with a hit. Of some 79,000 tested, about 15% had one in any assay. A number with no mark means an inactive call. Active and inactive are the calls of the source. Cut-off read from the data, not from the text of the source: active = growth inhibition above about 70%; inactive = the rest.

For `CNC(=O)OCc1c(COC(=O)NC)c(C)n(-c2ccc(Cl)c(Cl)c2)c1C`, the growth inhibition was -48% (at 1.2 µM); -37% (at 3.7 µM); -58% (at 11.0 µM); 91% (active) (at 33.0 µM); 97% (active) (at 100.0 µM).

Turning to `O=C(O)[C@H]1[C@@H](C2CCCCC2)O[C@@H](C2CCCCC2)O[C@H]1C(F)(F)F`, the growth inhibition reads like this: (at 1.2 µM) -2%; (at 3.7 µM) -3%; (at 11.0 µM) -3%; (at 33.0 µM) -4%; (at 100.0 µM) -1%.

Consider `O=[N+]([O-])c1cccc2nc3ccccc3c(NCCC[N+]3([O-])CCOCC3)c12`, for which the growth inhibition runs as follows: (at 1.2 µM) -3%; (at 3.7 µM) -1%; (at 11.0 µM) 3%; (at 33.0 µM) 34%; (at 100.0 µM) 93% (active).

On to `CCOc1ccc2ccc3cccnc3c2n1`, for which the growth inhibition by setting is: (at 1.2 µM) 0%; (at 3.7 µM) 2%; (at 11.0 µM) 8%; (at 33.0 µM) 37%; (at 100.0 µM) 66%.

As for `Cc1ccc(Nc2n[nH]c(=S)s2)cc1C`, the growth inhibition is -33% (at 1.2 µM); -23% (at 3.7 µM); -28% (at 11.0 µM); 28% (at 33.0 µM); 85% (active) (at 100.0 µM).

On to `Cc1ccc2nc(N/N=C/c3ccc(C)s3)cc(C)c2c1`, for which the growth inhibition was 9% (at 1.2 µM); 6% (at 3.7 µM); 30% (at 11.0 µM); 99% (active) (at 33.0 µM); 96% (active) (at 100.0 µM).

With `BrC/C=C/C[P+](c1ccccc1)(c1ccccc1)c1ccccc1`, the growth inhibition (at 1.2 µM) was 3%; the growth inhibition (at 3.7 µM) is 9%; the growth inhibition (at 11.0 µM) was 95% (active); the growth inhibition (at 33.0 µM) was 98% (active); the growth inhibition (at 100.0 µM) is 99% (active).

Regarding `O=C1OC(/C=C/c2ccccc2)Sc2ccccc21` (stereo not given), the growth inhibition is -2% (at 1.2 µM); -8% (at 3.7 µM); -2% (at 11.0 µM); 1% (at 33.0 µM); 10% (at 100.0 µM).
